The values below come from the supplement of paper PMC12067926.

The subject of one assay is Flavobacterium 2 (Flavobacterium succinicans). Briefly: relative growth (AUC of 72 h growth curve relative to DMSO control, dAUC) (ratio); higher = more growth (less inhibition), active = hit call of the paper. The note with it: 20 µM. The method, boiled down:
(§1)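 Relative growth (dAUC) is the spline-integrated area under the growth curve divided by the mean of the DMSO-only control wells. Cultures were isolates from Icelandic stream sediments and Silwood Park soil, plus whole sediment communities, grown to carrying capacity in Luria–Bertani medium and diluted 1:100 into 96-well plates containing each chemical at 20 µM (1% DMSO). A600 was read hourly for 72 h on a plate reader, with brief shaking before each read, and values were averaged over three biological replicates.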
As for `Nc1c([N+](=O)[O-])ccc(Oc2ccccc2)c1Cl`, the relative growth is 0.917 (inactive).
Same read-out and setting: the value for `COCC(=O)N(c1c(C)cccc1C)[C@H](C)C(=O)OC` was 1.02 (inactive).
On the same count and under the same terms, the value for `O=C(Nc1ccc(F)cc1F)c1cccnc1Oc1cccc(C(F)(F)F)c1` was 1.03 (inactive); that for `N#Cc1sc2c(=O)c3ccccc3c(=O)c=2sc1C#N` was 1.05 (inactive); that for `CC(C)OC(=O)Nc1cccc(Cl)c1` was 1.03 (inactive).
Still for that read-out and setting: then `N#C/N=C1\SCCN1Cc1ccc(Cl)nc1`, with 1.04 (inactive); and `CC(Oc1ccc(Oc2ncc(C(F)(F)F)cc2Cl)cc1)C(=O)O` (configuration not stated), with 0.972 (inactive).
With `Oc1ccccc1-c1ccccc1`, the relative growth was 0.946 (inactive).
On the same count and under the same terms, then `C#CCOc1ccc(CCNC(=O)C(OCC#C)c2ccc(Cl)cc2)cc1OC` (configuration not stated), with 0.928 (inactive); and `O=[N+]([O-])c1cc(C(F)(F)F)c(Cl)c([N+](=O)[O-])c1Nc1ncc(C(F)(F)F)cc1Cl`, with 0.00437 (active).
Regarding `CC(C)CC(C)c1sccc1NC(=O)c1cn(C)nc1C(F)(F)F` (configuration not stated), the relative growth was 0.921 (inactive).
On to `O=C1C=C(N(Cc2ccc(Cl)nc2)CC(F)F)CO1`, for which the relative growth was 0.993 (inactive).
Regarding `O=C(Nc1ccccc1-c1ccc(Cl)cc1)c1cccnc1Cl`, the relative growth was 1 (inactive).
As to `CC(C)N1C(=O)c2ccccc2NS1(=O)=O`, the relative growth was 1.02 (inactive).
On the same count and under the same terms, the value for `CCC(=O)Nc1ccc(Cl)c(Cl)c1` was 0.965 (inactive); that for `ClC1C(Cl)C(Cl)C(Cl)C(Cl)C1Cl` (configuration not stated) was 0.932 (inactive).
Still for that read-out and setting: the value for `CN/C(=N\[N+](=O)[O-])NCc1cnc(Cl)s1` was 0.939 (inactive); that for `CCc1cnc(C2=NC(C)(C(C)C)C(=O)N2)c(C(=O)O)c1` (configuration not stated) was 1.03 (inactive); that for `N#Cc1c(Cl)c(Cl)c(Cl)c(C#N)c1Cl` was 0.543 (active).
On the same count and under the same terms, the value for `O=C(NCCc1ncc(C(F)(F)F)cc1Cl)c1ccccc1C(F)(F)F` was 0.962 (inactive); that for `CCc1cc(C)cc(CC)c1-c1c(OC(=O)C(C)(C)C)n2n(c1=O)CCOCC2` was 0.943 (inactive); that for `CC1(C)CON(Cc2ccccc2Cl)C1=O` was 0.941 (inactive).
Consider `CCOCn1c(-c2ccc(Cl)cc2)c(C#N)c(Br)c1C(F)(F)F`, for which the relative growth was 0.988 (inactive).
The same measure, in the same setting: then `COc1cc(C)c(C(=O)c2c(OC)ccc(Br)c2C)c(OC)c1OC`, with 1.02 (inactive); and `CCOc1ccc(C(C)(C)COCc2cccc(Oc3ccccc3)c2)cc1`, with 0.958 (inactive); and `CCCCCCCCCCCCNC(=N)N`, with 0.832 (inactive).
In the case of `CN/C(=N/CC1CCOC1)N[N+](=O)[O-]` (configuration not stated), the relative growth is 1.02 (inactive).
Still for that read-out and setting: then `CC1COC(Cn2cncn2)(c2ccc(Oc3ccc(Cl)cc3)cc2Cl)O1` (configuration not stated), with 0.988 (inactive).
Consider `CNC(=O)ON=C(C)SC`, for which the relative growth is 1.03 (inactive).
The same measure, in the same setting: the value for `CC(C)(C)c1ccc(CSc2cnn(C(C)(C)C)c(=O)c2Cl)cc1` was 1 (inactive); that for `Cc1nnc(-c2ccccc2)c(=O)n1N` was 0.956 (inactive); that for `CCC(C)(C)C(=O)OC1=C(c2ccc(Cl)cc2Cl)C(=O)OC12CCCCC2` was 1.02 (inactive).
Consider `O=C(O)COc1ccc(Cl)cc1Cl`, for which the relative growth is 1.02 (inactive).
The same measure, in the same setting: the value for `CC(C)N(C)S(=O)(=O)NC(=O)c1cc(-n2c(=O)cc(C(F)(F)F)n(C)c2=O)c(F)cc1Cl` was 0.978 (inactive); that for `COc1ncc(F)c2nc(S(=O)(=O)Nc3c(F)cccc3F)nn12` was 1.06 (inactive).
Take `CCCCC(C#N)(Cn1cncn1)c1ccc(Cl)cc1` (configuration not stated): the relative growth was 0.885 (inactive).

Another assay relates to Hymenobacter 1 (Hymenobacter glaciei). The description is as above. The following applies: 20 µM. In a few lines: as §1
With `Nc1c([N+](=O)[O-])ccc(Oc2ccccc2)c1Cl`, the relative growth was 1.09 (inactive).
Still for that read-out and setting: then `COCC(=O)N(c1c(C)cccc1C)[C@H](C)C(=O)OC`, with 1.08 (inactive).
The same measure, in the same setting: the value for `O=C(Nc1ccc(F)cc1F)c1cccnc1Oc1cccc(C(F)(F)F)c1` was 1.05 (inactive).
The same measure, in the same setting: the value for `N#Cc1sc2c(=O)c3ccccc3c(=O)c=2sc1C#N` was 0.709 (inactive).
Consider `CC(C)OC(=O)Nc1cccc(Cl)c1`, for which the relative growth is 1.09 (inactive).
For the compound `N#C/N=C1\SCCN1Cc1ccc(Cl)nc1`, the relative growth was 1.21 (inactive).
Turning to `CC(Oc1ccc(Oc2ncc(C(F)(F)F)cc2Cl)cc1)C(=O)O` (configuration not stated), the relative growth was 1.05 (inactive).
As to `Oc1ccccc1-c1ccccc1`, the relative growth was 0.951 (inactive).
As for `C#CCOc1ccc(CCNC(=O)C(OCC#C)c2ccc(Cl)cc2)cc1OC` (configuration not stated), the relative growth was 1.04 (inactive).
Regarding `O=[N+]([O-])c1cc(C(F)(F)F)c(Cl)c([N+](=O)[O-])c1Nc1ncc(C(F)(F)F)cc1Cl`, the relative growth is 0.0968 (active).
Regarding `CC(C)CC(C)c1sccc1NC(=O)c1cn(C)nc1C(F)(F)F` (configuration not stated), the relative growth was 0.945 (inactive).
In the case of `O=C1C=C(N(Cc2ccc(Cl)nc2)CC(F)F)CO1`, the relative growth is 1.1 (inactive).
The same measure, in the same setting: then `O=C(Nc1ccccc1-c1ccc(Cl)cc1)c1cccnc1Cl`, with 1.11 (inactive); and `CC(C)N1C(=O)c2ccccc2NS1(=O)=O`, with 1.09 (inactive); and `CCC(=O)Nc1ccc(Cl)c(Cl)c1`, with 0.981 (inactive).
`ClC1C(Cl)C(Cl)C(Cl)C(Cl)C1Cl` (configuration not stated): the relative growth is 0.999 (inactive).
Consider `CN/C(=N\[N+](=O)[O-])NCc1cnc(Cl)s1`, for which the relative growth was 0.958 (inactive).
On to `CCc1cnc(C2=NC(C)(C(C)C)C(=O)N2)c(C(=O)O)c1` (configuration not stated), for which the relative growth was 1.09 (inactive).
On the same count and under the same terms, the value for `N#Cc1c(Cl)c(Cl)c(Cl)c(C#N)c1Cl` was 0.352 (active); that for `O=C(NCCc1ncc(C(F)(F)F)cc1Cl)c1ccccc1C(F)(F)F` was 0.995 (inactive); that for `CCc1cc(C)cc(CC)c1-c1c(OC(=O)C(C)(C)C)n2n(c1=O)CCOCC2` was 0.947 (inactive).
As to `CC1(C)CON(Cc2ccccc2Cl)C1=O`, the relative growth was 0.974 (inactive).
Turning to `CCOCn1c(-c2ccc(Cl)cc2)c(C#N)c(Br)c1C(F)(F)F`, the relative growth is 0.993 (inactive).
The same measure, in the same setting: then `COc1cc(C)c(C(=O)c2c(OC)ccc(Br)c2C)c(OC)c1OC`, with 1.16 (inactive); and `CCOc1ccc(C(C)(C)COCc2cccc(Oc3ccccc3)c2)cc1`, with 0.929 (inactive).
Still for that read-out and setting: the value for `CCCCCCCCCCCCNC(=N)N` was 0.00418 (active); that for `CN/C(=N/CC1CCOC1)N[N+](=O)[O-]` (configuration not stated) was 1.06 (inactive); that for `CC1COC(Cn2cncn2)(c2ccc(Oc3ccc(Cl)cc3)cc2Cl)O1` (configuration not stated) was 0.956 (inactive).
Consider `CNC(=O)ON=C(C)SC`, for which the relative growth was 1.07 (inactive).
Same read-out and setting: the value for `CC(C)(C)c1ccc(CSc2cnn(C(C)(C)C)c(=O)c2Cl)cc1` was 1.01 (inactive); that for `Cc1nnc(-c2ccccc2)c(=O)n1N` was 0.868 (inactive).
The same measure, in the same setting: the value for `CCC(C)(C)C(=O)OC1=C(c2ccc(Cl)cc2Cl)C(=O)OC12CCCCC2` was 1.01 (inactive); that for `O=C(O)COc1ccc(Cl)cc1Cl` was 1.07 (inactive).
For the compound `CC(C)N(C)S(=O)(=O)NC(=O)c1cc(-n2c(=O)cc(C(F)(F)F)n(C)c2=O)c(F)cc1Cl`, the relative growth is 1.04 (inactive).
On the same count and under the same terms, then `COc1ncc(F)c2nc(S(=O)(=O)Nc3c(F)cccc3F)nn12`, with 1.06 (inactive); and `CCCCC(C#N)(Cn1cncn1)c1ccc(Cl)cc1` (configuration not stated), with 0.912 (inactive).
